Data: PubChem BioAssay AID488977 (Johns Hopkins Ion Channel Center, 2010)
Screen size: about 310,000 compounds; about 1,500 (0.48%) were called active.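 Rule for the calls: active = initial fluorescence not abnormally high and integrated response B-score, plate-corrected, over 3 SD above library mean; inactive = the rest.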 This excerpt belongs to a sample that is enriched for actives.

Each compound was assayed against High affinity choline transporter 1 (Homo sapiens) (UniProt Q9GZV3) (assay: allosteric activators of human choline transporter – cell-based, membrane potential dye, choline EC20, primary screen (AID 488977)). Conditions: CHT-expressing cells, at 10 µM; B-score: stronger effect = higher value, LV-AA mutant CHT in HEK293 cells unless noted; outcome: LV-AA mutant CHT in HEK293 cells unless noted.
Chain of High affinity choline transporter 1 (Homo sapiens) (Q9GZV3 whole entry, looked up): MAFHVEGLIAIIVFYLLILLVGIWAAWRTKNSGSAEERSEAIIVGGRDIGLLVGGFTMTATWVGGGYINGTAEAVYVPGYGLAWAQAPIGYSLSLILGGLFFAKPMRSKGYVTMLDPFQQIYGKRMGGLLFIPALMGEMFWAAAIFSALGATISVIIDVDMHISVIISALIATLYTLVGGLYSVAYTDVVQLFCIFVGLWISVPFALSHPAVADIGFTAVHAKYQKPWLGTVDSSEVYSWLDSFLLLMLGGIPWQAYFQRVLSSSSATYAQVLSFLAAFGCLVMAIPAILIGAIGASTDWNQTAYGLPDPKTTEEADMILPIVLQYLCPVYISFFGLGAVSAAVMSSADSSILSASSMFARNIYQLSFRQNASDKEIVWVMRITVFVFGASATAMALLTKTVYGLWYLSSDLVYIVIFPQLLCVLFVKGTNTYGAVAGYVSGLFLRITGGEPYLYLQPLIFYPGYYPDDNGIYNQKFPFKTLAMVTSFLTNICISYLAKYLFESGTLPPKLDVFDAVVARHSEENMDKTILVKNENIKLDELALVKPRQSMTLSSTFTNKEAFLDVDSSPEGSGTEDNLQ

Row | SMILES | B-score | outcome
1 | CC(=O)Nc1ccc(C(=O)C(Cc2ccccc2)N(C)C)cc1 (stereo not given) | inactive | 
2 | CNCC(O)c1cc(F)c(OCc2ccccc2)c(OCc2ccccc2)c1F (stereo not given) | inactive | 
3 | CCCCCn1c(=O)c(C(=O)Nc2c(C)n(C)n(-c3ccccc3)c2=O)c(O)c2ccccc21 | 8.71 (active) | 
4 | COC(=O)C1=C(c2cc3ccccc3o2)C[C@@H]2CC[C@H]1N2C(=O)NC1CCCCC1 | inactive | 
5 | O=[N+]([O-])c1cnc2ccc3ccccc3c2c1 | inactive | 
6 | C=CC12CN(C)[C@@H]3C4CO[C@H](C[C@H]41)[C@]1(C(=O)Nc4ccccc41)[C@@H]32 (stereo not given in full) | inactive | 
7 | Cc1nc2ccc(N3CCN(C)CC3)cc2nc1C | 6.37 (active) | 
8 | CN1CCN(c2cc(N3CCNCC3)ccc2[N+](=O)[O-])CC1 | 8.44 (active) | 
9 | CCN1CCN(c2ccc([N+](=O)[O-])cc2C#N)CC1 | inactive | 
10 | COC(=O)C1=C(c2cc3ccccc3s2)C[C@@H]2CC[C@H]1N2C(=O)NCCO | inactive | 
11 | CCCCn1c(=O)c(C(=O)Nc2ccccc2Cl)c(O)c2ccccc21 | inactive | 
12 | CCCCCn1c(=O)c(C(=O)NCc2ccccc2)c(O)c2ccccc21 | inactive | 
13 | O=C(N/N=C/c1c(O)n(C2CC2)c(=S)[nH]c1=O)c1ccccc1Cl |  | inactive [setting not given]
14 | COC(=O)C1=C(c2ccccc2)C[C@@H]2CC[C@H]1N2C(=O)N1CCCCC1 | inactive | 
15 | C/C(=N/O)c1ccc2ccc3ccccc3c2c1 | inactive | 
